Screening data as filed in PubChem.
PNC inhibitor = inhibitors of perinucleolar compartment assembly; PC3M PTB-GFP, PNC prevalence imaging, 16 h; hits give low values; activity change (PNC), negative = inhibition, % at 10 µM; 140,000 compounds, 3.1% hits; AID 2417;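 active = readout at or below -70, meaning at least 70% loss of cells showing the perinucleolar compartment, a nuclear body marking cancer cells; inconclusive = readout between -30 and a set limit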;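 note: plate controls were DMSO wells for no effect and camptothecin positive control wells for full effect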
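PC3M cells stably expressing PTB-GFP, 750–1000 cells/well, treated 16 h at 37 °C with compound (23 nl of library stock), in duplicate. After paraformaldehyde fixation and Hoechst stain, imaged at 20x; PNC prevalence scored by image analysis.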
ALOX12 inhib = inhibitors of human 12-lipoxygenase (ALOX12); purified 12-hLO, xylenol orange hydroperoxide absorbance; Potency, µM (highest dose often 57.1 µM), inactives show at the top dose activity change, negative = inhibition, actives largely listed as inhibitors; 150,000 compounds, 0.12% hits; active = well fitted inhibition curve with a large enough effect; inconclusive = small, poorly fitted or top-dose-only effect; note: potency is the fitted concentration of half-maximal effect; nearly all actives have a fitted effect of over 55% in size
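Hydroperoxide formation by human 12-lipoxygenase from 40 uM arachidonic acid was followed colorimetrically via ferric-xylenol orange complex, using the 573/405 nm absorbance ratio. Enzyme concentration was 150 nM, with 30 min reaction at room temperature.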
Lamin A splicing = changes lamin A minigene splicing in HeLa cells. HeLa LMNA splicing GFP/RFP minigene ratio, 48 h. Potency, µM (highest dose often 46.1 µM), without a hit: at the top dose ratio change, negative = inhibition, usual class: inhibitors. AID 1487. 200,000 compounds, 0.01% hits; active = well fitted inhibition curve with a large enough effect in the signal ratio, with a control signal flat, not every such curve was filed as active; inconclusive = small, poorly fitted or top-dose-only effect, or effect the other way, or a change in a side signal; the % refers to the signal ratio; note: potency is the fitted concentration of half-maximal effect
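S3 HeLa cells stably expressing lamin A-EGFP splicing minigene plus DsRed2, 600 cells/well, 48 h compound exposure at 37C. Laser-scanning cytometry; analysed as GFP (500-530 nm)/RFP (575-640 nm) total intensity ratio; 0.5% DMSO vehicle.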
ALDH1A1 block = blocks purified human ALDH1A1 activity; AID 1030; 220,000 compounds, 7.3% hits; Potency, µM (titrated, usually from 75.3 µM), without a hit: at the highest dose activity, negative = inhibition, hits mostly inhibitors; Purified ALDH1A1, NADH fluorescence, propionaldehyde substrate;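 note: potency is the fitted concentration of half-maximal effect; plate controls were no enzyme wells and a reference inhibitor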
Target sequence (P00352 whole entry, looked up): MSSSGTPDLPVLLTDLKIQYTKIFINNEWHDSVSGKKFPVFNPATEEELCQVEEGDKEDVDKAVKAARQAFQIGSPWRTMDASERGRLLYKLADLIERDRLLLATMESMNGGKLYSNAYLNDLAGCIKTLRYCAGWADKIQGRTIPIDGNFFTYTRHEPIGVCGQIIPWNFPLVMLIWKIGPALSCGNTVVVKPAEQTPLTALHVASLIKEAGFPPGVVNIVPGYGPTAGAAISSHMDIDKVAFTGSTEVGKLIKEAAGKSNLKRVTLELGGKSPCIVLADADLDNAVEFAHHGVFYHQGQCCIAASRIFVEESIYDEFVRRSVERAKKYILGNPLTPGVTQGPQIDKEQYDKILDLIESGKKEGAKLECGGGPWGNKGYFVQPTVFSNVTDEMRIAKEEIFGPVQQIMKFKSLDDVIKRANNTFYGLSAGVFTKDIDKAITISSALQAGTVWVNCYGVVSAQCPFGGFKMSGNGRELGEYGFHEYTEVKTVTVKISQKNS
HPGD block = blocks human HPGD enzyme activity | Potency, µM, for the others: top-dose activity change, negative = inhibition, actives largely listed as inhibitors | 150,000 compounds, 4.3% hits | purified HPGD, NADH fluorescence kinetic, PGE2 substrate; note: potency is the fitted concentration of half-maximal effect
Target sequence (P15428 whole entry, looked up): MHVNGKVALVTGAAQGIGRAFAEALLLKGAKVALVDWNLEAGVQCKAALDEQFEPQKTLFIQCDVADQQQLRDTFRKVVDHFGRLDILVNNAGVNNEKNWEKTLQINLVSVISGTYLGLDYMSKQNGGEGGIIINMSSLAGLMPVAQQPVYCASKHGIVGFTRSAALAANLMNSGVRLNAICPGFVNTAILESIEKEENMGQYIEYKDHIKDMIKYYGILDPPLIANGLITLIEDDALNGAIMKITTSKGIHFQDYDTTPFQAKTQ
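20 nM HPGD preincubated 15 min at room temperature with compound in 50 mM Tris-HCl pH 8, 0.01% Tween 20. Started with 1 mM NAD+ and 30 uM prostaglandin E2; NADH fluorescence (360/450 nm) read 5 times over 30-s intervals, last minus first.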
* hit, by the source's call; ? = inconclusive; · = no result given; [ ] = another dose, or the depositor's remark. Rows were chosen to be rich in hits. Some 10% of all compounds tested hit in one or more screens of this group. Unless noted, calls come from the whole dose curve; as a rule, active = well fitted inhibition curve with a large enough effect (not every such curve was filed as active); inconclusive = small, poorly fitted or top-dose-only effect, or another doubt; inactive = no such curve, though single readings can be large or run the other way. Unless noted, % is set by controls: 0 for no effect and ±100 for the full control effect.

SMILES	PNC inhibitor	ALOX12 inhib	Lamin A splicing	ALDH1A1 block	HPGD block
O=C(COc1ccc([N+](=O)[O-])cc1)NNC(=S)NC(=O)c1ccc(Br)cc1	·	·	-1.1%[9.22 µM]	8.91µM*	·
CCc1cccc(C)c1NC(=O)c1cnn(-c2ccc(OC)cc2)c1C1CCN(C(=O)OC(C)(C)C)CC1	·	·	-0.8%[46 µM]	·	·
COc1cccc(-c2cncnc2NCc2ccccc2)c1	·	8.6%	?	?	14.1µM*
CN1CCN(c2nc3c(c(=O)[nH]c(=O)n3C)n2CCCSc2nnnn2-c2ccccc2)CC1	·	·	-7.5%[46 µM]	22.4µM*	·
CCOC(=O)Cn1c(S(=O)(=O)Cc2ccccc2Cl)nc(-c2ccccc2)c1-c1ccccc1	-83.6*	-6.3%	-7.9%	4.2%	-12.8%
O=[N+]([O-])c1ccc(Cl)c(/C=N/N2CCN(C3c4ccccc4-c4ccccc43)CC2)c1	-26.9	1.6%	6.0%[0.0737 µM]	9.7%	0.7%
O=C(NCc1ccccc1)c1ccc2c(c1)C(=O)N(Cc1ccncc1)C2=O	-4.6	-2.2%	6.3%	?	-8.9%
CCOC(=O)/C(=C/C=C1\Sc2ccccc2N1CC)C(C)=O	6.3	-11.4%	17.2%	12.6µM*	28.2µM*
CCc1cccc(NC(=O)CCn2nc(C)cc2C)c1	·	·	-5.4%[46 µM]	·	·
CC(=O)N1CCC2(CCCN(c3ccc(-c4ccccc4)cc3)C2)CC1	·	-27.1%	·	?	?
Cc1ccc(C)c(S(=O)(=O)N2C(=S)NC(=O)C2CC(C)C)c1 (configuration not stated)	-4.6	0.0%	-11.3%	-5.0%	-0.1%
COC(=O)c1ccc(CSc2nc3ccccc3c(=O)n2-c2ccccc2)o1	14.4	-13.8%	7.2%	25.1µM*	-17.6%
CSc1ccc(CN2CCN(Cc3ccc([N+](=O)[O-])cc3)CC2)cc1	·	·	·	-12.1%	·
O=C(CN1Cc2ccccc2C1=O)Nc1cc(F)ccc1F	·	·	-4.2%[46 µM]	·	·
O=C(O)[C@H]1C(=CCO)O[C@H]2CC(=O)N12	·	2.6%	?	?	-20.3%
CCOC(=O)N1CCN(C(=O)COc2cc(C)c(Cl)c(C)c2)CC1	·	·	?	5.2%	·
CCOC(=O)c1c(C)n(OCc2ccccc2)c2ccc3c(no[n+]3[O-])c12	-80.0*	6.0%	20.1%	4.2%	-16.8%
CCN(C(=O)c1cn(-c2cccc(OC)c2)c(=O)c2ccccc12)c1ccccc1C	·	·	-0.8%[46 µM]	·	·
O=C(NC1CCCCC1)c1cc2nc3c(c(C(F)(F)F)n2n1)CCCC3	-29.2	4.6%	1.8%	?	28.2µM*
Cc1ccc(SCC(=O)N2CCc3ccccc32)cc1	-26.3	-6.2%	-2.5%	9.7%	-11.4%
COC(=O)[C@@H](NC(=O)Nc1ccc(C(C)=O)cc1)C(C)C	86.9	-0.8%	7.9%	1.6%	-14.1%
CCC(=O)Nc1sc2c(c1C(=O)Nc1ccccc1C)CCC(C)C2 (configuration not stated)	·	·	-10.7%[46 µM]	·	·
O=Cc1ccc(N2CCCC2)c(F)c1	?	3.1%	8.6%	1.58µM*	-15.3%
Cc1cccc(-c2cc(=O)c3cc(Br)ccc3o2)c1	·	-1.2%	·	-1.2%	-9.1%
CCCn1c(CN2CCCCC2C)nc2c1c(=O)n(C)c(=O)n2C (configuration not stated)	-95.1*	0.2%	-6.8%	6.3%	-2.0%
SMILES	PNC inhibitor	ALOX12 inhib	Lamin A splicing	ALDH1A1 block	HPGD block
CCN(CC)S(=O)(=O)c1ccc(C2=NOC3(C2)N(C)c2ccccc2C3(C)C)cc1 (configuration not stated)	-106.3*	1.8%	?	?	-17.1%
CCc1ccc(CCC(=O)Nc2ccc(C)c(C)c2)o1	-10.7	31.3%	8.3%	12.6µM*	-25.0%
CC[C@H](C)[C@H](NC(=O)[C@H](CCCN=C(N)N)NC(=O)[C@H](CCCN=C(N)N)NC(=O)[C@H](CC(C)C)NC(=O)[C@H](Cc1ccccc1)NC(=O)CNC(=O)CN)C(=O)N[C@@H](CCCN=C(N)N)C(=O)N1CCC[C@H]1C(=O)N[C@@H](CCCCN)C(=O)N[C@@H](CC(C)C)C(=O)N[C@@H](CCCCN)C(=O)O	·	·	·	7.4%	·
Cc1cccc(N2CCN(C(=O)C3CCCCC3)CC2)c1C	-29.6	-3.0%	-20.1%	-11.2%	-14.3%
CCOc1ccc(N2C(=O)CC(Sc3nc(C)cc(C)c3C#N)C2=O)cc1 (configuration not stated)	17.5	0.5%	?	14.1µM*	-7.2%
CC1=C(C(=O)Nc2ccccc2C(F)(F)F)C(c2ccc(C)s2)NC(=S)N1 (configuration not stated)	·	·	-14.6%[46 µM]	0.631µM*	·
ClCc1nnc(-c2ccccc2)o1	-1.3	1.1%	?	7.94µM*	-15.4%
COCCCNC(=O)CSC1=Nc2ccccc2C2=NC(CCC(=O)NCc3ccccc3OC)C(=O)N12 (configuration not stated)	·	·	13.1%[46 µM]	·	·
Cn1c(=O)c2cc3c(nc2n(C)c1=O)CC(c1ccccc1)CC3=O (configuration not stated)	·	·	·	14.1µM*	·
C/C(=N/Nc1nc(-c2ccc(Cl)cc2)cs1)c1cccs1	?	-8.3%	-10.0%	15.8µM*	-12.9%
Cc1ccc(C2(c3ccc(C)cc3)CC2C(=O)Nc2ccc([N+](=O)[O-])cc2O)cc1 (configuration not stated)	-17.8	-21.1%	?	-9.1%	14.1µM*
CC(C)(C)OC(=O)N1CCC(c2c(C(=O)N3CCN(C(=O)c4ccco4)CC3)cnn2-c2ccccc2)CC1	·	·	3.2%[46 µM]	·	·
O=C1c2cccc3c(O)ccc(c23)C(=O)N1Cc1ccco1	·	·	·	12.6µM*	·
Cc1cc(C=NCCCO)c(C)n1-c1cc(Cl)ccc1Cl	·	·	?	3.55µM*	·
CN(C)c1nc(-c2cccc(NS(C)(=O)=O)c2)nc2ccccc12	·	·	-11.9%	-2.0%	·
CCCCc1nc2c(c3c1C[C@H](C)OC3)CN(C(=O)C1CCCCC1)CC2	·	1.7%[11.4 µM]	-8.3%[9.22 µM]	13.2%[13.5 µM]	0.0%
COC(=O)c1ccc(NC(=O)CSc2nccn2Cc2ccc(Cl)cc2)cc1	·	·	-5.9%[46 µM]	·	·
CC(=O)C[C@H](c1ccc([N+](=O)[O-])cc1)c1c(O)c2ccccc2oc1=O	·	-4.2%[25.6 µM]	8.3%	11.4%[20.9 µM]	-10.6%
COc1cccc(N2CCN(c3ncnc4c3[nH]c3ccccc34)CC2C)c1 (configuration not stated)	?	-9.9%	?	35.5µM*	-24.2%
CCC(=O)N(CCC(c1ccccc1)c1ccco1)Cc1cccs1 (configuration not stated)	76.3	1.8%	-2.0%[0.0737 µM]	8.91µM*	-19.9%
Clc1ccc2c(c1)-c1nnc(Br)n1-c1ccccc1S2	-100.0*	-4.4%	-4.5%	-12.8%	17.8µM*
CCOc1ccc2nc(C)cc(Nc3cccc([N+](=O)[O-])c3)c2c1	-101.6*	-2.2%	?	9.3%	-21.1%
CNC(=O)[C@@H](Cc1ccccc1)N(C)C(=O)[C@@H](Cc1ccc2ccccc2c1)N(C)C(=O)/C=C/CC(C)(C)N	·	-1.2%	·	-2.8%	-2.2%
COc1ccc(-c2coc3ccc(OC4OC(COC(C)=O)C(OC(C)=O)C(OC(C)=O)C4OC(C)=O)c(OC(C)=O)c3c2=O)cc1 (configuration not stated)	·	-3.1%	·	5.4%	-3.6%
CCCCN(C)C(=O)C1CCN(Cc2ccc(OCc3ccccc3)cc2)CC1	18.3	-22.5%	?	-12.9%	-6.1%
COC(=O)c1sc(N)c(C(=O)OC)c1COC(=O)C1CC(=O)N(Cc2ccco2)C1 (configuration not stated)	24.2	5.6%	-12.4%	?	?
